High-throughput results from PubChem.
In the library only some 1.3% were active in any assay of this set; here they are far more common.
Tb PYK inh – T. brucei pyruvate kinase inhibition | TbPYK enzyme, Kinase-Glo Plus ATP luminescence, 45 min | Potency, µM (series often up to 76.8 µM), for inactives: at the top dose activity, negative = inhibition, usual class: inhibitors | actives 0.12% (n = 410,000) | AID 624173; further: nearly all actives have a fitted effect of over 50% in size
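Luminescence from Kinase-Glo Plus, added after a 45-minute room-temperature reaction, served as the end-point read-out. The enzyme and substrate were preincubated with compound before ADP (130 uM final) initiated turnover. Concentration-effect curves came from normalized qHTS data.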
Vaccinia mCherry – inhibitors of vaccinia virus infection (mCherry reporter signal) | Vaccinia virus mCherry reporter infection, fluorescence | Potency, µM (highest dose often 36.5 µM), inactives show at the highest dose activity change, negative = inhibition, most hits filed as inhibitors | actives 0.63% (n = 310,000); calls by dose curve; tested in A549 cells; further: nearly all actives have a fitted effect of over 35% in size
VACV Venus inh – vaccinia inhibition (Venus reporter) | Vaccinia virus Venus reporter expression, fluorescence | Potency, µM (top dose mostly 36.5 µM), inactives show at the highest dose activity change, negative = inhibition, most hits filed as inhibitors | actives 0.46% (n = 330,000); calls by dose curve; tested in A549 cells; further: nearly all actives have a fitted effect of over 30% in size
LmPK inh – inhibitors of Leishmania mexicana pyruvate kinase; purified LmPK, Kinase-Glo ATP luminescence, 1 h; actives 0.37% (n = 290,000); Potency, µM (titrated, usually from 57.5 µM), without a hit: at the highest dose activity change, negative = inhibition, hits mostly inhibitors; Q27686; AID 1721
Target sequence (Q27686 whole entry, looked up): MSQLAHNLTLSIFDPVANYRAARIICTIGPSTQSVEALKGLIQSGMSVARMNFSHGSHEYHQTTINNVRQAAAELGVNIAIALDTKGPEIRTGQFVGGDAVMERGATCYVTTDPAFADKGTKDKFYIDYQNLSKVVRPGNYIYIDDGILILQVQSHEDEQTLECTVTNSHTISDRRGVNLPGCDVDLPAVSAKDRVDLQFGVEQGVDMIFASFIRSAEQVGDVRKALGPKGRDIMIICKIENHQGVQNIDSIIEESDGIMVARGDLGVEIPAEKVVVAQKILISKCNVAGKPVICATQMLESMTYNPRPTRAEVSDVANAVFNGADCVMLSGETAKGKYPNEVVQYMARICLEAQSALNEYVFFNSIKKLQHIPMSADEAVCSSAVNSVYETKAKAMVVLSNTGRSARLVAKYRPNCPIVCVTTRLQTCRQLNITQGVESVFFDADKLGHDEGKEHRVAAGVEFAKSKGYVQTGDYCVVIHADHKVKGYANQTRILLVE
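ATP generated from ADP (0.1 mM) and PEP (0.5 mM) by 0.1 nM LmPK over 1 h at room temperature (pH 7.2 imidazole buffer) was detected by coupled luciferase luminescence. Values were normalized to uninhibited and no-enzyme wells.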
RE007 growth inh – less growth of the S. pombe RE007 Vpr strain. Potency, µM (highest dose often 92.2 µM), for inactives: at the top dose activity change, negative = less growth, hits mostly inhibitors. S. pombe RE007 Vpr strain, BacTiter-Glo ATP luminescence, 24 h. actives 0.21% (n = 360,000). AID 651644; active means well fitted falling curve with a large enough effect; inconclusive means small, poorly fitted or top-dose-only effect; inactive means no such curve, though single readings can be large or run the other way; further: nearly all actives have a fitted effect of over 50% in size
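Fission yeast strain RE007, carrying one chromosomally integrated HIV-1 vpr copy, was seeded at OD 0.01 in PMG+AL medium with 23 nL pinned compound. After 24 h at 30 °C and 99% humidity, viability was read by BacTiter-Glo luminescence.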
AMA1 RON2 block – disrupts binding of P. falciparum AMA1 to RON2; AlphaScreen AMA1-biotinylated RON2 peptide binding; Potency, µM (doses to about 58.2 µM), for inactives: at the highest dose activity change, negative = inhibition, usual class: inhibitors; actives 0.2% (n = 360,000); AID 720542;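 further: 0% = vehicle wells and -100% = peptide control; nearly all actives have a fitted effect of over 45% in size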
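AMA1 (3D7) with his tag at 25 nM final met compounds first, then biotinylated RON2 peptide at 25 nM; detection used donor plus acceptor beads, 10 µg/mL apiece, read by AlphaScreen after 30 min at room temperature.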
The depositor's hits bear a star; i = inactive; ? = inconclusive; / = no result shown; [ ] = dose if it differs, or a comment. Unless noted, the call rests on the fitted dose curve; in most records, active means well fitted curve in the direction sought with a large enough effect; inconclusive means small, poorly fitted or top-dose-only effect, or another doubt; inactive means no such curve, though single readings can be large; an effect the other way counts as inactive or inconclusive. Unless noted, on the % scale 0 is the no-effect control and ±100 the full control effect; potency means the concentration at half of the fitted maximal effect.

SMILES	Tb PYK inh	Vaccinia mCherry	VACV Venus inh	LmPK inh	RE007 growth inh	AMA1 RON2 block
CC(=O)c1sc(NC(=O)c2ccccc2F)nc1C	-8.9%	i	-11.7%	14.1µM*	-26.3%	-21.3%
Cc1ccc(-c2nc3cc(Cl)ccc3o2)cc1	2.4%	-12.4%	-12.9%	?	-9.3%	10.4%
C/C(=C\C(=O)c1ccc(C)o1)Nc1ccc2c(c1)OCO2	-2.7%	/	/	-2.2%	-22.8%	-2.9%
CCN(CC)C(=O)[C@H]1C[C@H](CC(=O)NCCCN(C)C)C(=O)N2CCc3c([nH]c4cc(-c5ccco5)ccc34)[C@]12C	2.8%	?	-15.4%	/	-4.1%	-24.1%
Cc1ccc(-c2nnc(SCC(=O)N3CCCC3)o2)cc1C	-7.7%	/	-60.2%	-4.3%	-3.3%	4.9%
Cc1ccc(CNc2nc(CN3CCNC(=O)C3)nc3ccccc23)o1	/	-16.4%	-12.7%	/	/	/
COc1ccc(C(=O)Nc2ccc3c(c2)C(=O)c2ccccc2C3=O)cc1OC	-9.4%	-0.3%	0.6%	-0.9%	26.1%	-15.3%
COc1cc(/C=N/NC(=O)CSc2cc(C)c(Br)cc2C)ccc1O	0.0%	/	/	0.3%	-1.7%	55.9%
C[C@@H]1O[C@@H](O[C@@H]2C=C3CCC4C(CC[C@]5(C)[C@@H](c6ccc(=O)oc6)CC[C@]45O)[C@@]3(C)CC2)[C@H](O)[C@H](O)[C@H]1O (some centres undefined)	-3.8%	?	0.631µM*	/	-5.2%[18.4 µM]	18.9%
Nc1nc(N)c2cc(Sc3ccc(Cl)cc3)ccc2n1	-7.3%	?	6.31µM*	/	1.2%	-10.9%
Fc1ccc(C2c3[nH]c4ccccc4c3CCN2Cc2cccn2-c2ncccn2)cc1 (centres undefined)	6.2%	4.47µM*	24.3%	0.3%	10.7%	-24.8%
NC(=S)N/N=C/c1cccc(O)c1O	2.0%	8.91µM*	-17.8%	-0.5%	-5.3%	-64.7%
COc1ccc([N+](=O)[O-])c(C=CC(=O)c2ccccn2)c1	-1.7%	-1.1%	-8.1%	/	-23.3%	2.6%
CCN(CC)c1ccc(/C=C2\CCC(/C=C(\C#N)C(=O)Nc3ccccc3F)=C2N2CCOCC2)cc1	-18.5%	/	/	11.2µM*	-4.1%	-3.5%
CCCCCCCCCn1c2c(c(=N)c3c1CCC3)CCCC2	8.6%	?	?	6.5%	?	4.8%
O=C(c1n[nH]c2c1CCCC2)N1CCOc2ccc(C(O)C(c3ccccc3)c3ccccc3)cc2C1 (centres undefined)	/	-16.2%	-15.5%	/	/	/
CN(C)c1ccc(CNC(=O)C2(C)Cc3c(-c4ccc(N(C)C)cc4)ccnc3O2)cc1 (centres undefined)	-1.4%	-22.9%	?	/	-0.1%	11.2µM*
Cc1oc(-c2cccc(NC(=O)c3ccccn3)c2)nc1CNC(=O)C#Cc1ccccc1	/	-3.3%	-16.0%	/	/	/
Cn1nc(-c2ccc(F)cc2)nc2c(=O)n(C)c(=O)nc1-2	/	0.631µM*	2.82µM*	/	/	/
CCc1ccc(S(=O)(=O)/N=C2\C=CC(=O)c3ccccc32)cc1	/	/	/	-14.9%	/	/
CCC(C)S(=O)(=O)c1oc(-c2cccs2)nc1S(=O)(=O)c1ccccc1 (centres undefined)	1.2%	-10.1%[7.34 µM]	-8.2%[7.34 µM]	/	/	/
Cc1ccc(NC(=O)N2CCCc3ccccc32)cc1	-1.8%	-2.9%	-2.9%	2.2%	-1.6%	3.1%
CCOC(=O)N1CCN(c2cc(NCCC(=O)O)c3c4c(onc24)-c2ccccc2C3=O)CC1	-15.4%	43.6%	428.9%	15.8µM*	?	?
C=CCC[C@H](Cc1ccc(F)cc1)C(=O)OC[C@H](Cc1c[nH]c2ccccc12)NC(=O)[C@@H](CC=C)CC(=O)N[C@H](CO)Cc1ccccc1	-0.8%	-28.7%	11.2µM*	/	-2.6%	-2.9%
O=C(NNC(=S)Nc1ccc(Cl)cc1)c1ccccc1OC(F)F	-10.4%	12.6µM*	?	2.3%	3.2%	17.1%
SMILES	Tb PYK inh	Vaccinia mCherry	VACV Venus inh	LmPK inh	RE007 growth inh	AMA1 RON2 block
COCC(=O)Nc1cc(C(=O)N2CCN(c3ccccc3)C(=O)C2)cc2nc(-c3ccccc3)n(C)c12	/	-12.9%	-5.4%	/	/	/
c1cncc(OC2CCN(Cc3ccc4c(c3)CN(Cc3ccc5c(c3)OCCO5)CCO4)CC2)c1	/	-23.2%	-16.9%	/	/	/
Cc1cc(C)c(S(=O)(=O)Nc2cc(SCC(=O)O)c(O)c3ccccc23)cc1C	10µM*	-1.3%	-1.4%	20µM*	-14.1%	-19.7%
COc1ccc(C(=O)OCC(=O)N2CCc3ccccc3C2)cc1OC	-7.2%	i	-4.8%	/	0.3%	-4.0%
C(=N\Nc1nncc2ccccc12)/c1ccccn1	-14.8%	10µM*	?	?	?	96.6%
C=CC[C@@H](CC(=O)N[C@@H](CO)Cc1ccccc1)C(=O)N[C@H](COC(=O)[C@@H](CC=C)CC(=O)OC(C)(C)C)Cc1c[nH]c2ccccc12	-8.5%	?	11.2µM*	/	-21.6%	-12.6%
Cc1ccc([N+](=O)[O-])c(-c2n[nH]c(=S)n2-c2cccc(Cl)c2)c1	3.16µM*	-15.3%	-6.3%	17.8µM*	1.0%	82.7%
CC/C(=C/c1ccccc1OC)c1cc(-c2ccccc2)cc2oc3ccccc3c12	/	i	-20.2%	/	/	/
Cc1cc(N2CCCC2)nc2ccc(NC(=S)NCCCN3CCC(C)CC3)cc12	-2.8%	14.1µM*	?	5.6%[11.5 µM]	-19.6%	14.3%
CN(C)c1ccc(/C=C2\C(=O)/C(=C\c3ccc(N(C)C)cc3)c3ccccc32)cc1	/	i	-3.5%	/	/	/
Cc1cccc(NC2=NC(C)(C)N=C(N)N2)c1	-0.9%	?	1µM*	0.4%	1.9%	-0.2%
CCOC(=O)c1c(C)[nH]c(N=Nc2ccc(C)cc2)c1C	0.9%	-13.4%	-18.7%	1.9%	2.4%	-25.3%
Cc1ccc(C(=O)Nc2ccc3c(c2)OCO3)cc1	-16.8%	-27.3%	-23.2%	22.4µM*	-13.4%	17.0%
CCOC(=O)CCCCC(=O)c1[nH]c(=O)[nH]c1CN1CCOCC1	6.8%	-3.1%	1.8%	-3.5%	-4.8%	9.47µM*
CSc1nc(NCCN(C)C)c2sc3nc(-c4ccco4)c4c(c3c2n1)CCC4	3.6%	i	-5.7%	/	-12.5%	-13.3%
Cc1cc(Nc2ccccc2C(=O)O)ccc1Cl	-6.2%	/	/	/	/	/
CC(C)NS(=O)(=O)c1ccc2[nH]c3nc(SCC(=O)Nc4ccc(F)c(F)c4)nnc3c2c1	/	-19.1%	-7.6%	/	/	/
